Reference: PubChem BioAssay AID1159580 (chemical genetic matrix, 2015)
Among all 5,500 compounds or so, about 2,000 (36%) were called active. Another 18% or so got no clear call; they are omitted. Cut-off read from the data, not from the text of the source: active = normalized growth mostly below about 0.91 (no sharp cut-off); inconclusive = no clear call, values can overlap the other calls; inactive = mostly above about 0.92. This is one part of the list.

Assay: chemical genetic growth profiling, strain panel (AID 1159580);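 note: tested at 20 µM; growth read once vehicle control cultures reached saturation at 30 °C; 1 = growth at the plate median or of vehicle wells; lower values mean less growth of the strain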
Conditions: S. cerevisiae deletion strains, growth OD
[1] = locus YAR019C, strain CDC15, active compounds read low
[2] = locus YBL105C, strain PKC1, active compounds read low
[3] = locus YBR135W, strain CKS1, active compounds read low
[4] = locus YBR136W, strain MEC1, active compounds read low
[5] = locus YBR160W, strain CDC28, active compounds read low
[6] = locus YDL017W, strain CDC7, active compounds read low
[7] = locus YDL028C, strain MPS1, active compounds read low
[8] = locus YDL101C, strain DUN1, active compounds read low
[9] = locus YDL108W, strain KIN28, active compounds read low
[10] = locus YDL132W, strain cdc53, active compounds read low
[11] = locus YDL214C, strain PRR2, active compounds read low
[12] = locus YDR052C, strain DBF4, active compounds read low
[13] = locus YDR054C, strain cdc34, active compounds read low
[14] = locus YDR226W, strain ADK1, active compounds read low
[15] = locus YDR477W, strain SNF1, active compounds read low
[16] = locus YER123W, strain YCK3, active compounds read low
[17] = locus YER133W, strain GLC7, active compounds read low
[18] = locus YFL009W, strain cdc4, active compounds read low
[19] = locus YFL029C, strain CAK1, active compounds read low
[20] = locus YFR003C, strain YPI1, active compounds read low
[21] = locus YFR019W, strain FAB1, active compounds read low
[22] = locus YFR028C, strain CDC14, active compounds read low
[23] = locus YGR040W, strain KSS1, active compounds read low
[24] = locus YGR052W, strain FMP48, active compounds read low
[25] = locus YGR092W, strain DBF2, active compounds read low
[26] = locus YHR030C, strain SLT2, active compounds read low
[27] = locus YHR079C, strain IRE1, active compounds read low
[28] = locus YHR082C, strain KSP1, active compounds read low
[29] = locus YHR205W, strain SCH9, active compounds read low
[30] = locus YIL147C, strain SLN1, active compounds read low
[31] = locus YJL095W, strain BCK1, active compounds read low
[32] = locus YJL128C, strain PBS2, active compounds read low
[33] = locus YJL157C, strain FAR1, active compounds read low
[34] = locus YJR016C, strain ILV3, active compounds read low
[35] = locus YJR066W, strain TOR1 (second series), active compounds read low
[36] = locus YJR066W, strain TOR1, active compounds read low
[37] = locus YKL048C, strain ELM1, active compounds read low
[38] = locus YKL067W, strain YNK1, active compounds read low
[39] = locus YKL101W, strain HSL1, active compounds read low
[40] = locus YKL193C, strain SDS22, active compounds read low
[41] = locus YKL203C, strain TOR2, active compounds read low
[42] = locus YLR113W, strain HOG1, active compounds read low
[43] = locus YLR133W, strain CKI1, active compounds read low
[44] = locus YLR403W, strain SFP1, active compounds read low
[45] = locus YML070W, strain DAK1, active compounds read low
[46] = locus YMR001C, strain CDC5, active compounds read low
[47] = locus YMR205C, strain PFK2 (second series), active compounds read low
[48] = locus YMR277W, strain FCP1, active compounds read low
[49] = locus YNL006W, strain LST8, active compounds read low
[50] = locus YNL020C, strain ARK1, active compounds read low
[51] = locus YNL161W, strain CBK1, active compounds read low
[52] = locus YNL183C, strain NPR1, active compounds read low
[53] = locus YNL207W, strain RIO2, active compounds read low
[54] = locus YNL222W, strain SSU72, active compounds read low
[55] = locus YNL307C, strain MCK1 (second series), active compounds read low
[56] = locus YOL078W, strain AVO1, active compounds read low
[57] = locus YOL136C, strain PFK27, active compounds read low
[58] = locus YOR061W, strain CKA2, active compounds read low
[59] = locus YOR119C, strain RIO1, active compounds read low
[60] = locus YOR231W, strain MKK1, active compounds read low
[61] = locus YOR329C, strain SCD5, active compounds read low
[62] = locus YPL031C, strain PHO85, active compounds read low
[63] = locus YPL153C, strain RAD53, active compounds read low
[64] = locus YPL204W, strain HRR25, active compounds read low
[65] = locus YPL209C, strain IPL1, active compounds read low
[66] = locus YPL256C, strain CLN2, active compounds read low
[67] = locus YPR025C, strain CCL1, active compounds read low
[68] = locus YPR106W, strain ISR1, active compounds read low
[69] = locus YPR111W, strain DBF20, active compounds read low
[70] = strain NNK1, active compounds read low
[71] = strain TSCII, active compounds read low

Measured: normalized growth

O=C1c2ccccc2O[C@@H](c2ccccc2)[C@@H]1NCc1ccccc1
inactive: [1] 0.915 | [2] 0.916 | [3] 0.922 | [4] 0.921 | [5] 0.922 | [6] 0.915 | [7] 0.919 | [9] 0.929 | [11] 0.867 | [12] 0.914 | [13] 0.879 | [15] 0.853 | [16] 0.836 | [17] 0.836 | [18] 0.894 | [19] 0.909 | [20] 0.916 | [21] 0.894 | [23] 0.85 | [24] 0.856 | [25] 0.844 | [27] 0.839 | [28] 0.906 | [29] 0.905 | [30] 0.915 | [31] 0.751 | [32] 0.874 | [33] 0.835 | [34] 0.906 | [35] 0.76 | [36] 0.864 | [37] 0.897 | [38] 0.89 | [39] 0.899 | [40] 0.905 | [41] 0.918 | [43] 0.89 | [44] 0.834 | [45] 0.85 | [46] 0.899 | [47] 0.863 | [48] 0.904 | [49] 0.915 | [50] 0.88 | [51] 0.903 | [52] 0.92 | [53] 0.89 | [54] 0.923 | [55] 0.895 | [56] 0.903 | [57] 0.863 | [58] 0.849 | [59] 0.89 | [60] 0.887 | [61] 0.911 | [62] 0.841 | [63] 0.846 | [64] 0.825 | [65] 0.918 | [67] 0.922 | [68] 0.909 | [69] 0.911 | [70] 0.891 | [71] 0.885
active: [8] 0.905 | [10] 0.893 | [14] 0.896 | [22] 0.891 | [26] 0.677 | [42] 0.739 | [66] 0.846

O=C1c2ccccc2O[C@@H](c2ccccc2)[C@@H]1NC1CCCCC1
active: [8] 0.898 | [10] 0.887 | [12] 0.907 | [13] 0.872 | [18] 0.884 | [22] 0.888 | [26] 0.697 | [34] 0.898 | [42] 0.747 | [49] 0.906
inactive: [1] 0.904 | [2] 0.909 | [3] 0.914 | [4] 0.916 | [5] 0.927 | [6] 0.914 | [7] 0.913 | [9] 0.924 | [11] 0.883 | [14] 0.898 | [15] 0.87 | [16] 0.843 | [17] 0.841 | [19] 0.91 | [20] 0.915 | [21] 0.889 | [23] 0.866 | [24] 0.885 | [25] 0.871 | [27] 0.852 | [28] 0.933 | [29] 0.898 | [30] 0.909 | [31] 0.792 | [32] 0.872 | [33] 0.849 | [35] 0.771 | [36] 0.888 | [37] 0.901 | [38] 0.903 | [39] 0.906 | [40] 0.902 | [41] 0.922 | [43] 0.897 | [44] 0.849 | [45] 0.871 | [46] 0.901 | [47] 0.878 | [48] 0.905 | [50] 0.901 | [51] 0.9 | [52] 0.941 | [53] 0.898 | [54] 0.919 | [55] 0.904 | [56] 0.9 | [57] 0.887 | [58] 0.867 | [59] 0.945 | [60] 0.874 | [61] 0.909 | [62] 0.867 | [63] 0.864 | [64] 0.843 | [65] 0.917 | [66] 0.858 | [67] 0.914 | [68] 0.91 | [69] 0.92 | [70] 0.905 | [71] 0.881

Nc1ccc(N2C(=O)c3ccccc3C2=O)c(Cl)c1
inactive: locus YAL040C, strain CLN3, active compounds read low 1.06 | locus YCL061C, strain MRC1 (second series), active compounds read low 1.01 | locus YER002W, strain NOP16, active compounds read low 0.974 | locus YGR078C, strain PAC10, active compounds read low 0.98 | locus YJR075W, strain HOC1, active compounds read low 1 | locus YNL153C, strain GIM3, active compounds read low 0.995 | locus YNL175C, strain NOP13, active compounds read low 0.958 | locus YNL197C, strain WHI3, active compounds read low 0.935 | locus YNL224C, strain SQS1, active compounds read low 0.94 | locus YNL322C, strain KRE1, active compounds read low 0.986 | locus YOR083W, strain WHI5 (second series), active compounds read low 1.02
